Reference: PubChem BioAssay (NCATS)
Results filed as inconclusive are left out. Active and inactive are the calls of the source. Unless noted, calls come from the whole dose curve; as a rule, active = well fitted curve in either direction with a large enough effect (not every such curve was filed as active); inconclusive = small, poorly fitted or top-dose-only effect, or another doubt; inactive = flat fitted curve, though single readings scatter.

Experiments:
[1] = target: Lysosomal acid glucosylceramidase (Homo sapiens) (UniProt P04062); experiment: Glucocerebrosidase-p2 (AID 348; in the data active = potency below about 10 µM; note: potency is the fitted concentration of half-maximal effect); conditions: purified GBA, blue fluorogenic substrate, 40 min
In short: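 Compounds titrated from 0.6 nM upwards against 0.2 nM enzyme in pH 5.9 citric acid/KH2PO4, taurocholate, tween-20; blue fluorogenic substrate 80 uM, 40 min room temperature, stopped and read Ex 365/Em 440 for AC50.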

[2] = AP1 Signaling Pathway (AID 357); conditions: ME-180 AP-1-bla reporter, EGF-induced, beta-lactamase ratio, 5 h; at 7.69 µM (top of the series) unless noted;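 note: ME-180 reporter cells stimulated with EGF at its EC50 level; % is set by controls: 0 for no effect and ±100 for the full control effect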
In short: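 Read-out was the 460nm/530nm emission ratio (excitation 405nm) after CCF4 loading for 2.5 hours at room temperature. Cells carried an AP-1-driven beta-lactamase reporter, were stimulated with EC50 EGF plus compound for 5 hours, and AC50 values came from titrations.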

[3] = target: Cytochrome P450 1A2 (Homo sapiens) (UniProt P05177); experiment: p450-cyp1a2 (AID 410; calls by dose curve; note: potency is the fitted concentration of half-maximal effect;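 for activity change, negative = inhibition: -100% = full effect of reference inhibitor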); conditions: recombinant CYP1A2, luciferin-ME demethylation, luminescence; series mostly up to 11.4 µM
In short: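 20nM CYP1A2 with 100uM Luciferin-ME (at Km) in 100mM KPO4; compound preincubated 10 min, NADPH regeneration added, 60 min at room temperature. Luciferin quantified by luminescence after detection reagent; normalized to 57 uM furafylline.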

[4] = NFAT Signaling Pathway (AID 444); conditions: Jurkat NFAT-bla M1, carbachol, beta-lactamase ratio, 5 h; at 7.69 µM (top of the series) unless noted;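 note: carbachol stimulus at about its EC50 of 1 µM final; % is set by controls: 0 for no effect and ±100 for the full control effect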
In short: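 Jurkat cells with NFAT-driven β-lactamase reporter and co-expressed M1 receptor, stimulated with carbachol (final 1 uM, ~EC50), compound titration, 5 h at 37 °C. CCF4 loaded 1 h at RT; 460/530 nm ratio gave %activity and AC50.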

[5] = target: Glucocorticoid receptor (Homo sapiens) (UniProt P04150); experiment: GR-GFP Redistribution (AID 450;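 active = compounds whose dose series gives a full or clear partial fitted curve of increased nuclear translocation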; note: potency is the fitted concentration of half-maximal effect); conditions: U2OS GR-GFP nuclear translocation, laser cytometry, 2 h
[6] = target: Glucocorticoid receptor (Homo sapiens) (UniProt P04150); experiment: GR-EFC Redistribution (AID 451; calls by dose curve; note: potency is the fitted concentration of half-maximal effect); conditions: CHO-K1 GR-EFC translocation, beta-gal luminescence, 2 h
In short: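 CHO-K1 cells expressing nuclear EA and GR-ED fragments of b-gal; compounds titrated up to 46 uM final, 2 h at 37 C. GR nuclear translocation read as complemented b-gal luminescence after 1 h RT detection.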

[7] = target: Mitogen-activated protein kinase 10 (Mus musculus) (UniProt Q61831); experiment: JNK3 AlphaScreen Assay (AID 530); conditions: JNK3 lysate, c-Jun phosphorylation; series mostly up to 11.4 µM;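 note: kinase came from lysate of stimulated human HepG2 cells; signal reports phosphorylation of biotinylated GST-cJun 1-79 at Ser73 with 10 µM ATP; % is set by controls: 0 for no effect and ±100 for the full control effect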
In short: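 Pre-activated (IL-1β/TNFα) JNK3 in HepG2 lysates phosphorylates biotin-GST-cJun(1-79), 10 uM ATP; anti-phospho-cJun(Ser73) AlphaScreen read at room temperature, pH 7.6 Tris buffer. Compounds pre-incubated 15 min as titrations.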

[8] = target: 3',5'-cyclic-AMP phosphodiesterase 4B (Homo sapiens) (UniProt Q07343); experiment: qHTS Assay for Inhibitors of PDE-IV (AID 607; active = well fitted activation curve with a large enough effect in the main read-out, with a control signal flat, not every such curve was filed as active; note: % of control where 0% means no effect); conditions: HEK293 ACTOne CNG channel cells, membrane potential fluorescence; series mostly up to 22.9 µM
In short: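 ACTOne HEK293 cells carry a modified cAMP-gated CNG channel and express endogenous PDE4; plated 1000 cells/well, compounds up to 22.9 uM final. Membrane-potential dye fluorescence (ex 535/em 590) was read; parental cells received 10 uM forskolin + 100 uM RO 20-1724.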

[9] = qHTS Assay for Identification of Small Molecule Agonists for Hypoxia Response Element Signaling Pathway (AID 914; active = well fitted activation curve with a large enough effect in the signal ratio, with a control signal flat, not every such curve was filed as active; the % refers to the signal ratio; note: % of control where 0% means no effect); conditions: ME-180 HRE-bla reporter, beta-lactamase ratio, CoCl2, 17 h; activation: hits give high values
In short: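 HRE-bla ME-180 assay for agonist-like enhancement of an EC50 CoCl2 stimulus: 17 h at 37 degrees Celsius, CCF4 for 2.5 h, ratiometric 460/530 nm signal converted to %Activity and fitted to AC50.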

[10] = Stat Signaling Pathway (AID 446); conditions: ME-180 SIE beta-lactamase reporter, IL-6 stimulated, 5 h; at 7.69 µM (top of the series) unless noted;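 note: ME-180 cervical cancer cells given 40 pM IL-6 alongside compound; SIE-controlled beta-lactamase reporter measured as 460/530 nm FRET emission ratio; % is set by controls: 0 for no effect and ±100 for the full control effect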
In short: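 ME-180 SIE-bla cells; overnight plating; cpd + IL-6 40 pM, 5 h, 37 C; LiveBLAzer 2.5 h RT; 460/530 nm emission ratio. Normalized to 300 pM IL-6 and 125 nM JAK inhibitor controls.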

[11] = target: Cytochrome P450 2C9 (Homo sapiens) (UniProt P11712); experiment: qHTS Assay for Inhibitors and Substrates of Cytochrome P450 2C9 (AID 883; active = well fitted curve in the direction sought with a large enough effect; an effect the other way counts as inactive or inconclusive; note: potency is the fitted concentration of half-maximal effect; nearly all actives have a fitted effect of over 60% in size); conditions: recombinant CYP2C9, luciferin-H luminescence, 60 min; series mostly up to 11.4 µM
In short: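 Human CYP2C9 (10nM) with Luciferin-H at 100uM (its KM) in 25mM KPO4; compound preincubated 10 min at 37C, then NADPH regeneration for 60 min at 37C. Luciferin read by luminescence after detection reagent; normalized to 57uM sulphaphenazole as full inhibition.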

[12] = target: Cytochrome P450 3A4 (Homo sapiens) (UniProt P08684); experiment: qHTS Assay for Inhibitors and Substrates of Cytochrome P450 3A4 (AID 884; active = well fitted curve in the direction sought with a large enough effect; an effect the other way counts as inactive or inconclusive; note: potency is the fitted concentration of half-maximal effect; nearly all actives have a fitted effect of over 50% in size); conditions: recombinant CYP3A4, Luciferin-PPXE luminescence; series mostly up to 57.1 µM
In short: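 20 nM human CYP3A4 with 25 uM Luciferin-PPXE (at KM) in 200 mM KPO4, preincubated 10 min with compound; NADPH regeneration started a 60 min RT reaction. Luciferin detected by luminescence, normalized to 57 uM ketoconazole as full inhibition.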

[13] = target: Cytochrome P450 3A4 (Homo sapiens) (UniProt P08684); experiment: qHTS Assay for Activators of Cytochrome P450 3A4 (AID 885; active = well fitted curve in the direction sought with a large enough effect; an effect the other way counts as inactive or inconclusive; note: nearly all actives have a fitted effect of over 65% in size); conditions: recombinant CYP3A4, Luciferin-PPXE luminescence, 60 min; series mostly up to 11.4 µM
In short: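 20nM CYP3A4 + 25uM Luciferin-PPXE (=KM), 200mM KPO4; cpd 10 min RT; NADPH regen, 60 min RT; stop w/ detection buffer, 20 min; luminescence. Normalized to 57 uM ketoconazole.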

Cytochrome P450 1A2 (Homo sapiens), sequence (P05177 whole entry, looked up): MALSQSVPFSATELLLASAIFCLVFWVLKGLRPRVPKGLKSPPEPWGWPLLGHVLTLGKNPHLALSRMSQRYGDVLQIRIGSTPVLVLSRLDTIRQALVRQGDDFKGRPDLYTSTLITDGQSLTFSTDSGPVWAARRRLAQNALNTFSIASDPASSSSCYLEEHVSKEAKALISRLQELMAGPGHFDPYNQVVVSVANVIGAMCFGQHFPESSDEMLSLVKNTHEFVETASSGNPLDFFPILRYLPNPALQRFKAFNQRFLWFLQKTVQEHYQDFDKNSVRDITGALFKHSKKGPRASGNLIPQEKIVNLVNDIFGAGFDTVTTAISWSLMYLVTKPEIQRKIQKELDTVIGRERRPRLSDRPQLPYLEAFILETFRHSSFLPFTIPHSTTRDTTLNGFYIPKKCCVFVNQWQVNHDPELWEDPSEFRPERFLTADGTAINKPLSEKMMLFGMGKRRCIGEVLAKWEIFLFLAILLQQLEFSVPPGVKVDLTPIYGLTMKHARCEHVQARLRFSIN
Lysosomal acid glucosylceramidase (Homo sapiens), sequence (P04062 whole entry, looked up): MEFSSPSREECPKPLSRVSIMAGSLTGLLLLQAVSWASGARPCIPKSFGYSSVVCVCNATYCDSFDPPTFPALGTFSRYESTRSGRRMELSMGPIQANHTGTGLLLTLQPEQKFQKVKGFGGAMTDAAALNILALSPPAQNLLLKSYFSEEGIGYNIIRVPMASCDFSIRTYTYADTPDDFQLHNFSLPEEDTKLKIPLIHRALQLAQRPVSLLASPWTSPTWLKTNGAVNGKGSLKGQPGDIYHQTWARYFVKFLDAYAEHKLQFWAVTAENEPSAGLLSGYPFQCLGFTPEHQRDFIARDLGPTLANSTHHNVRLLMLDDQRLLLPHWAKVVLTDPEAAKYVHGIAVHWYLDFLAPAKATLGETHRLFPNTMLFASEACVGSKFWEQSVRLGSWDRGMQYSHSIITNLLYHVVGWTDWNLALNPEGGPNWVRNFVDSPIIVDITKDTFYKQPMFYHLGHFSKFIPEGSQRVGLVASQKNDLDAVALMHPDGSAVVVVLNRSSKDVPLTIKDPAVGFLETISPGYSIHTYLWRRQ
Glucocorticoid receptor (Homo sapiens), sequence (P04150 whole entry, looked up, the tested form may be a part): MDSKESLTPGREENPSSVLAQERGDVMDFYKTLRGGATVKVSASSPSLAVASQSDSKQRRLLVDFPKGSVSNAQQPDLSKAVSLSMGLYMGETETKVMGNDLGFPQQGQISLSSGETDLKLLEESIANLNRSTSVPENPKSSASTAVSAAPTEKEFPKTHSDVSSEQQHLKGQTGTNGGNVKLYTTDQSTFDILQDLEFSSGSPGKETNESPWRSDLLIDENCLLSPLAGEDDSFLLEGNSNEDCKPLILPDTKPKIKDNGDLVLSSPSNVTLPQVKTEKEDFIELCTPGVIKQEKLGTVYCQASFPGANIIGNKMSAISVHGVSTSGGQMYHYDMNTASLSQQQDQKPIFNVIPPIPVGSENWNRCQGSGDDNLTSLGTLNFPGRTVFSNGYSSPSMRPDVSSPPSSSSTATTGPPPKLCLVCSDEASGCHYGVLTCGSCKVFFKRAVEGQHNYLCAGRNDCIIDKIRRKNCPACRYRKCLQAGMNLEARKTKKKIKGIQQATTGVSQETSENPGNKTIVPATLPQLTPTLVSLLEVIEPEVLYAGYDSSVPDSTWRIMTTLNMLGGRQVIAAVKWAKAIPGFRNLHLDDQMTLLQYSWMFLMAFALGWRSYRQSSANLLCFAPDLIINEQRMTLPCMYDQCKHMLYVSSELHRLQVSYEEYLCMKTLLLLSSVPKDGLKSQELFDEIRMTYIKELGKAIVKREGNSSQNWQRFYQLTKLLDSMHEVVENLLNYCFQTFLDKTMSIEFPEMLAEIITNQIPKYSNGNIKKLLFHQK
3',5'-cyclic-AMP phosphodiesterase 4B (Homo sapiens), sequence (Q07343 whole entry, looked up): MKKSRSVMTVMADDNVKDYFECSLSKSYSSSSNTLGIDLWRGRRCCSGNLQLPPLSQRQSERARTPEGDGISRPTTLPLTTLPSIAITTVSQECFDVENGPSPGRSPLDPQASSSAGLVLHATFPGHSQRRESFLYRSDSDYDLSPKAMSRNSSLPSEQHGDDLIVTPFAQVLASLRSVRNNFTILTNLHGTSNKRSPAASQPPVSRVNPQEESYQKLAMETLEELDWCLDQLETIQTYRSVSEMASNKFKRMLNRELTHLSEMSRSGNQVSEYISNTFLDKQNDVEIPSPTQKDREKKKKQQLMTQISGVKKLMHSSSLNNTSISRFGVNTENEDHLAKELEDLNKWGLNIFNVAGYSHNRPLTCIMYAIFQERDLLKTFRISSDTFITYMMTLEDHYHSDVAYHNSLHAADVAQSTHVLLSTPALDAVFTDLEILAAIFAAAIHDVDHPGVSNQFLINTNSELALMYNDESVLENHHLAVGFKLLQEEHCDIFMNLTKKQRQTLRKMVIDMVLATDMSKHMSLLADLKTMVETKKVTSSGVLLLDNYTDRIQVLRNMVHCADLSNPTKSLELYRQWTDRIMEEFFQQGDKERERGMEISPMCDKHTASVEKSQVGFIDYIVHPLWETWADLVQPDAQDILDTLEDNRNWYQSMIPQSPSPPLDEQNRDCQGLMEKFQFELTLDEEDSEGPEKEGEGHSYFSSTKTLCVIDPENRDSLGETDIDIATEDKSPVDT
Cytochrome P450 3A4 (Homo sapiens), sequence (P08684 whole entry, looked up): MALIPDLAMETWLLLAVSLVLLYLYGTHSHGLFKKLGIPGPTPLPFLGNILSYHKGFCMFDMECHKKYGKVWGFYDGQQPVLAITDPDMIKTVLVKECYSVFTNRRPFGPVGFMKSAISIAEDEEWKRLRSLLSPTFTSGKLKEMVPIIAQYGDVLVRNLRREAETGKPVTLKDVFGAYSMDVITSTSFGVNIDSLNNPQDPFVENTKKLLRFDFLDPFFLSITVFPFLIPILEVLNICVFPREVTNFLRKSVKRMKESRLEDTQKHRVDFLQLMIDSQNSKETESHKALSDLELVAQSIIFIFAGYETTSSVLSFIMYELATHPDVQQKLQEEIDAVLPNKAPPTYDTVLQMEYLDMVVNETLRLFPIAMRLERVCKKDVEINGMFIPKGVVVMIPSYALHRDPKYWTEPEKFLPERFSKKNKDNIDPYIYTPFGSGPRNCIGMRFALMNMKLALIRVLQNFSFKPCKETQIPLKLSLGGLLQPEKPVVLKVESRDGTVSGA
Cytochrome P450 2C9 (Homo sapiens), sequence (P11712 whole entry, looked up): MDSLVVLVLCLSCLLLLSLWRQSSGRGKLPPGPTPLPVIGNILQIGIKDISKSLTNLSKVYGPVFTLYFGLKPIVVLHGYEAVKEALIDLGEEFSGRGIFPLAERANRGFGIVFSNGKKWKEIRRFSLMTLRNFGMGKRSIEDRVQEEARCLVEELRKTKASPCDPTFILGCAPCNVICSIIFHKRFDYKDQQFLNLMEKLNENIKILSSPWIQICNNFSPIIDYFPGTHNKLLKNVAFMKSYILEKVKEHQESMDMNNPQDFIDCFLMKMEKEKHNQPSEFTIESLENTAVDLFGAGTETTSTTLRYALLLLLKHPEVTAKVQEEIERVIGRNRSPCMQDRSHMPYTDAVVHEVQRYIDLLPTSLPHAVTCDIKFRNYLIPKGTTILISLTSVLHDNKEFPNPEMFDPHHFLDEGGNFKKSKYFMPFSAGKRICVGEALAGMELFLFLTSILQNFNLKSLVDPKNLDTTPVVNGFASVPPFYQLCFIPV

CC(C)CCC[C@@H](C)[C@@H]1CC[C@@H]2[C@H]3CC[C@H]4C[C@@H](N)CC[C@@]4(C)[C@@H]3CC[C@]21C
inactive: Potency [1] > 11.4 µM | activity change, negative = inhibition [2] 13.1% | Potency [3] | activity change, negative = inhibition [4] 26.8% | Potency [5] > 46 µM | Potency [6] > 9.22 µM | Potency [7] | Potency [8] | activation [9] 7.37%

O=C(O)C[n+]1ccccc1
inactive: Potency [1] > 11.4 µM | activity change, negative = inhibition [2] -3.27% | Potency [3] | activity change, negative = inhibition [4] -24% | Potency [7] | Potency [8]

O=S(=O)(O)c1ccc(-c2nnc(-c3ccccn3)nc2-c2ccc(S(=O)(=O)O)o2)o1
inactive: Potency [1] > 11.4 µM | activity change, negative = inhibition [2] 4.23% | Potency [3] | activity change, negative = inhibition [4] 3.88% | Potency [5] > 46 µM | Potency [6] > 9.22 µM | Potency [7] | Potency [8] | activation [9] 8.26%

O[C@@H](c1cc(C(F)(F)F)nc2c(Cl)cc(Cl)cc12)[C@@H]1CCCCN1
inactive: Potency [1] > 11.4 µM | activity change, negative = inhibition [2] 14.2% | activity, negative = inhibition [10] -0.0324% | Potency [5] > 46 µM | Potency [6] > 9.22 µM | Potency [7] | Potency [8]
active: Potency [3] 3.98 µM

COc1ccc2c3c(ccc2c1)N[C@H](C(=O)O)CC3
active: Potency [3] 0.501 µM
inactive: Potency [1] > 11.4 µM | activity change, negative = inhibition [2] -4.14% | activity, negative = inhibition [10] -6.67% | Potency [5] > 46 µM | Potency [6] > 9.22 µM | Potency [7] | Potency [8]

O=C(O)/C=C\C(=O)N1Cc2cc3ccccc3nc2C1
inactive: Potency [1] > 11.4 µM | activity change, negative = inhibition [2] 6.48% | Potency [3] | activity, negative = inhibition [10] 12.1% | Potency [5] > 46 µM | Potency [6] > 9.22 µM | Potency [7] | Potency [8]

COc1ccccc1CCn1c(=O)c(-c2ccc(F)cc2)nc2cncnc21
active: Potency [3] 1 µM | Potency [11] 3.98 µM | Potency [12] 3.98 µM
inactive: Potency [1] > 11.4 µM | activity change, negative = inhibition [2] -8.06% | activity change, negative = inhibition [4] -26.6% | Potency [5] > 9.22 µM | Potency [6] > 46 µM | Potency [7] | Potency [13]

COC(=O)CC[C@@H](C)[C@H]1CC[C@H]2[C@H]3CC[C@H]4C[C@@H]5CC[C@@]4(C)C3(O5)[C@@H](Br)[C@@H](Br)[C@@]12C
inactive: Potency [1] > 11.4 µM | activity change, negative = inhibition [2] 21.4% | Potency [3] | activity change, negative = inhibition [4] 8.56% | Potency [5] > 46 µM | Potency [6] > 9.22 µM | Potency [8] | Potency [13]
active: Potency [11] 2.51 µM

CN(C)CCCN1CCC2(CCC(C(C)(C)C)CC2)CC1
inactive: Potency [1] > 11.4 µM | activity change, negative = inhibition [2] -6.54% | Potency [3] | activity, negative = inhibition [10] 8.08% | Potency [5] > 46 µM | Potency [6] > 9.22 µM | Potency [7]
